Test results published in PubChem BioAssay (NCATS).
Calls of active or inactive are those of the source. The rule behind the calls is not given here.

What follows are compounds tested on HIV-1 nucleocapsid protein NCp7 (binding to TG oligonucleotide) (assay: HIV Nucleocapsid (AID 346;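 note: potency is for inhibitors that block NC binding and lower polarization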)). Conditions: HIV-1 NC / fluorescein-TGTGTGTG probe, fluorescence polarization.
Method in brief: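 Inhibition of nucleocapsid binding to single-stranded 5'-TGTGTGTG probe (10 nM) was measured by fluorescence polarization after 1 hr at room temperature with 100 nM protein under high-salt, zinc-containing, reducing conditions.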
Potency is the fitted concentration of half-maximal effect.

Structure (SMILES)	Potency
COc1ccc(NC(=O)N2CC[C@@]3(CCCN(C(=O)c4ccc(OC)cc4)C3)C2)cc1	> 20 µM (inactive)
c1ccc(Nc2nc(-c3cccnc3)nc3ccccc23)cc1	> 20 µM (inactive)
CS(=O)(=O)N1CCC[C@@]2(CCN(C(=O)Nc3ccccc3)C2)C1	> 20 µM (inactive)
COC(=O)N1CCC2(CCCN(c3ccc(-c4ccccc4)cc3)C2)CC1	> 20 µM (inactive)
COc1ccc(C(=O)N2CCC[C@@]3(CCN(C(=O)Nc4cccc(F)c4)C3)C2)cc1	> 20 µM (inactive)
CS(=O)(=O)N1CCC2(CCCN(Cc3ccc(C#N)cc3)C2)CC1	> 20 µM (inactive)
Cc1ccccc1-c1nc(NC2CCNCC2)c2ccccc2n1	> 20 µM (inactive)
COc1ccc(CNc2ncncc2-c2ccccc2Cl)c(OC)c1	> 20 µM (inactive)
COCCn1c(=O)c(-c2cc(F)cc(F)c2)nc2cnc(N3CCN(C)CC3)nc21	> 20 µM (inactive)
Cc1nc2cnc(Oc3cccc(Cl)c3)nc2n(C[C@H]2CCCO2)c1=O	> 20 µM (inactive)
FC(F)(F)c1ccccc1-c1ccc2ncnc(NC3CCNCC3)c2c1	> 20 µM (inactive)
COCC(=O)N1CCC2(CC1)CN(Cc1cc(C(F)(F)F)cc(C(F)(F)F)c1)C2	> 20 µM (inactive)
N#CCCn1c(=O)c(-c2ccc(F)cc2)nc2cnc(N3CCNCC3)nc21	> 20 µM (inactive)
CN(C)c1ccc(-c2nc(N3CCNCC3)c3ccccc3n2)cc1	> 20 µM (inactive)
COc1cccc(-c2nccc(NCc3ccc(OC)cc3OC)n2)c1	> 20 µM (inactive)
O=c1c(-c2ccc(F)cc2)nc2cncnc2n1Cc1ccc(F)cc1	> 20 µM (inactive)
Cc1ccccc1-c1nc(N(C)Cc2ccco2)c2ccccc2n1	> 20 µM (inactive)
O=C(c1csnn1)N1CCC[C@@]2(CCN(c3ncccn3)C2)C1	> 20 µM (inactive)
N#Cc1cccc(NC(=O)N2CC[C@@]3(CCCN(S(=O)(=O)c4ccccc4)C3)C2)c1	> 20 µM (inactive)
COCC(=O)N1CCC2(CCCN(c3cccc(-c4ccccc4)c3)C2)CC1	> 20 µM (inactive)

Structure (SMILES)	Potency
CN1CCN(c2ncc3nc(-c4cccc(C#N)c4)c(=O)n(Cc4ccc(F)cc4)c3n2)CC1	> 20 µM (inactive)
COc1ccccc1CNc1ncncc1-c1cccc(NS(C)(=O)=O)c1	> 20 µM (inactive)
O=C(c1ccco1)N1CCC[C@@]2(CCN(c3ccccn3)C2)C1	> 20 µM (inactive)
COc1cccc(-c2ccc3ncnc(NC4CCNCC4)c3c2)c1	> 20 µM (inactive)
CC(=O)N1CCC2(CC1)CN(c1ccncc1)C2	> 20 µM (inactive)
Cc1noc(C)c1-c1nccc(N2CCNCC2)n1	> 20 µM (inactive)
COc1ccc(CNc2cc(-c3cccnc3)ncn2)c(OC)c1	> 20 µM (inactive)
CN(C)c1ncnc2ccc(-c3cccc(C#N)c3)cc12	> 20 µM (inactive)
O=c1c(-c2cccs2)nc2cnc(N3CCOCC3)nc2n1Cc1ccc(F)cc1	> 20 µM (inactive)
N#CCCn1c(=O)c(-c2ccc(F)cc2)nc2cnc(N3CCOCC3)nc21	> 20 µM (inactive)
Cc1noc(C)c1C(=O)N1CCC[C@@]2(CCN(C(c3ccccc3)c3ccccc3)C2)C1	> 4 µM (inactive)
N#Cc1cccc(-c2cc(-n3ccnc3)ncn2)c1	> 20 µM (inactive)
CCNc1ncc2nc(-c3cc(F)cc(F)c3)c(=O)n(-c3ccc(OC)cc3)c2n1	> 4 µM (inactive)
COc1cccc(Cn2c(=O)c(-c3ccc(Cl)cc3)nc3cnc(N(C)C)nc32)c1	> 20 µM (inactive)
CS(=O)(=O)Nc1cccc(-c2cc(NCc3cccs3)ncn2)c1	> 20 µM (inactive)
COc1cccc(Nc2ncc3nc(-c4ccc(Cl)cc4)c(=O)n(C[C@H]4CCCO4)c3n2)c1	> 20 µM (inactive)
Cc1ccccc1-c1cncnc1NCCN1CCOCC1	> 20 µM (inactive)
Cc1cccc(CNc2ncncc2-c2ccc(C(=O)N(C)C)cc2)c1	> 20 µM (inactive)
Clc1ccccc1-c1cncnc1NCCN1CCOCC1	> 20 µM (inactive)
CCNc1ncc2nc(-c3cn(C)c4ccccc34)c(=O)n(C)c2n1	> 20 µM (inactive)
